Source: PubChem BioAssay AID1159580 (chemical genetic matrix, 2015)
Where “and” joins values, the source holds several entries; their conditions need not be identical. Equal values may be shown once. Screen size: about 5,500 compounds; about 2,000 (36%) were called active. Not shown: some 18% with an inconclusive outcome. No stated cut-off is given here; in the data, active means normalized growth mostly below about 0.91 (no sharp cut-off); inconclusive means no clear call, values can overlap the other calls; inactive means mostly above about 0.92. The list shows a part of the results.

Assay: chemical genetic growth profiling, strain panel (AID 1159580);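 further: tested at 20 µM; growth read once vehicle control cultures reached saturation at 30 °C; 1 = growth at the plate median or of vehicle wells; lower values mean less growth of the strain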
Details: growth OD
[1] = S. cerevisiae deletion strains, locus YBR021W, strain FUR4, hits give low values
[2] = S. cerevisiae deletion strains, locus YBR229C, strain ROT2, hits give low values
[3] = S. cerevisiae deletion strains, locus YCL029C, strain bik1, hits give low values
[4] = S. cerevisiae deletion strains, locus YDL035C, strain GPR1, hits give low values
[5] = S. cerevisiae deletion strains, locus YDL074C, strain BRE1, hits give low values
[6] = S. cerevisiae deletion strains, locus YDL101C, strain DUN1, hits give low values
[7] = S. cerevisiae deletion strains, locus YDL185W, strain tfp1, hits give low values
[8] = S. cerevisiae deletion strains, locus YDL192W, strain arf1, hits give low values
[9] = S. cerevisiae deletion strains, locus YDR101C, strain arx1, hits give low values
[10] = S. cerevisiae deletion strains, locus YDR162C, strain NBP2, hits give low values
[11] = S. cerevisiae deletion strains, locus YDR318W, strain mcm21, hits give low values
[12] = S. cerevisiae deletion strains, locus YDR388W, hits give low values
[13] = S. cerevisiae deletion strains, locus YDR502C, strain sam2, hits give low values
[14] = S. cerevisiae deletion strains, locus YER110C, hits give low values
[15] = S. cerevisiae deletion strains, locus YER155C, strain BEM2, hits give low values
[16] = S. cerevisiae deletion strains, locus YER167W, strain BCK2, hits give low values
[17] = S. cerevisiae deletion strains, locus YGL078C, strain dbp3, hits give low values
[18] = S. cerevisiae deletion strains, locus YGL086W, strain mad1, hits give low values
[19] = S. cerevisiae deletion strains, locus YGL248W, strain PDE1, hits give low values
[20] = S. cerevisiae deletion strains, locus YGR135W, strain pre9, hits give low values
[21] = S. cerevisiae deletion strains, locus YGR252W, strain gcn5, hits give low values
[22] = S. cerevisiae deletion strains, locus YHR030C, strain SLT2, hits give low values
[23] = S. cerevisiae deletion strains, locus YHR079C, strain IRE1 (second series), hits give low values
[24] = S. cerevisiae deletion strains, locus YHR094C, strain hxt1, hits give low values
[25] = S. cerevisiae deletion strains, locus YHR129C, strain ARP1, hits give low values
[26] = S. cerevisiae deletion strains, locus YHR200W, strain rpn10, hits give low values
[27] = S. cerevisiae deletion strains, locus YIL066C, strain RNR3, hits give low values
[28] = S. cerevisiae deletion strains, locus YIL073C, strain SPO22, hits give low values
[29] = S. cerevisiae deletion strains, locus YIL125W, strain kgd1, hits give low values
[30] = S. cerevisiae deletion strains, locus YIR030C, strain dcg1, hits give low values
[31] = S. cerevisiae deletion strains, locus YJL095W, strain BCK1, hits give low values
[32] = S. cerevisiae deletion strains, locus YJL134W, strain LCB3, hits give low values
[33] = S. cerevisiae deletion strains, locus YJL168C, strain set2, hits give low values
[34] = S. cerevisiae deletion strains, locus YJL187C, strain SWE1 (second series), hits give low values
[35] = S. cerevisiae deletion strains, locus YKL009W, strain mrt4, hits give low values
[36] = S. cerevisiae deletion strains, locus YKL068W, hits give low values
[37] = S. cerevisiae deletion strains, locus YKL085W, strain MDH1 (second series), hits give low values
[38] = S. cerevisiae deletion strains, locus YKL085W, strain MDH1, hits give low values
[39] = S. cerevisiae deletion strains, locus YKR001C, strain vps1, hits give low values
[40] = S. cerevisiae deletion strains, locus YLR039C, strain RIC1, hits give low values
[41] = S. cerevisiae deletion strains, locus YLR058C, strain SHM2, hits give low values
[42] = S. cerevisiae deletion strains, locus YLR102C, strain apc9, hits give low values
[43] = S. cerevisiae deletion strains, locus YLR262C, strain YPT6, hits give low values
[44] = S. cerevisiae deletion strains, locus YLR268W, strain sec22, hits give low values
[45] = S. cerevisiae deletion strains, locus YLR371W, strain rom2, hits give low values
[46] = S. cerevisiae deletion strains, locus YLR418C, strain cdc73, hits give low values
[47] = S. cerevisiae deletion strains, locus YML016C, strain PPZ1, hits give low values
[48] = S. cerevisiae deletion strains, locus YML032C, strain rad52, hits give low values
[49] = S. cerevisiae deletion strains, locus YML124C, strain tub3, hits give low values
[50] = S. cerevisiae deletion strains, locus YMR078C, strain ctf18, hits give low values
[51] = S. cerevisiae deletion strains, locus YMR223W, strain ubp8, hits give low values
[52] = S. cerevisiae deletion strains, locus YMR307W, strain GAS1, hits give low values
[53] = S. cerevisiae deletion strains, locus YNL067W, strain RPL9B, hits give low values
[54] = S. cerevisiae deletion strains, locus YNL233W, strain BNI4, hits give low values
[55] = S. cerevisiae deletion strains, locus YNL250W, strain rad50, hits give low values
[56] = S. cerevisiae deletion strains, locus YNL271C, strain bni1, hits give low values
[57] = S. cerevisiae deletion strains, locus YNL298W, strain CLA4, hits give low values
[58] = S. cerevisiae deletion strains, locus YNL307C, strain MCK1, hits give low values
[59] = S. cerevisiae deletion strains, locus YNR052C, strain pop2, hits give low values
[60] = S. cerevisiae deletion strains, locus YOL012C, strain htz1
[61] = S. cerevisiae deletion strains, locus YOL147C, strain pex11, hits give low values
[62] = S. cerevisiae deletion strains, locus YOR061W, strain CKA2, hits give low values
[63] = S. cerevisiae deletion strains, locus YOR069W, strain VPS5, hits give low values
[64] = S. cerevisiae deletion strains, locus YOR136W, strain idh2, hits give low values
[65] = S. cerevisiae deletion strains, locus YOR144C, strain elg1, hits give low values
[66] = S. cerevisiae deletion strains, locus YOR184W, strain ser1, hits give low values
[67] = S. cerevisiae deletion strains, locus YOR316C, strain cot1, hits give low values
[68] = S. cerevisiae deletion strains, locus YPR119W, strain clb2, hits give low values
[69] = S. cerevisiae deletion strains, locus YPR141C, strain kar3, hits give low values
[70] = S. cerevisiae deletion strains, locus YPR163C, strain tif3, hits give low values
[71] = S. cerevisiae deletion strains, locus YPR167C, strain met16, hits give low values
[72] = S. cerevisiae deletion strains, strain wtn01, hits give low values

Measured: normalized growth

C[C@]12CC[C@@H](O)C[C@H]1CCc1ccccc12
inactive: [1] 0.967 | [2] 1.01 | [3] 1 | [4] 1.01 | [5] 1.04 | [6] 1.01 | [7] 1.01 | [8] 0.999 | [9] 1.01 | [10] 1.04 | [11] 1 | [12] 1.01 | [13] 0.989 | S. cerevisiae deletion strains, locus YEL061C, strain CIN8, hits give low values 1.02 | [14] 0.999 | [15] 1.01 | [16] 1.02 | [17] 0.966 | [18] 0.989 | [19] 1 | [20] 0.992 | [21] 0.94 | [22] 1.02 | [23] 0.997 | [24] 0.999 | [25] 1.02 | [26] 1.01 | [27] 1.05 | [28] 1.04 | [29] 0.996 | [30] 1.01 | [31] 1 | [32] 1.02 | [33] 1 | [34] 1 | [35] 1.01 | [36] 1.01 | [37] 1.02 | [38] 1.02 | [39] 0.977 | [40] 0.918 | [41] 1.02 | [42] 1 | [43] 0.968 | [44] 1 | [45] 1.04 | [46] 0.973 | [47] 1.02 | [48] 0.99 | [49] 1 | [50] 1 | [51] 0.985 | [52] 1.07 | [53] 1 | [54] 1.01 | [55] 1.04 | [56] 1.01 | [57] 0.989 | [58] 1 | [59] 0.987 | S. cerevisiae deletion strains, locus YOL006C, strain TOP1, hits give low values 1.09 | [60] 1.06 | [61] 1.01 | [62] 1.03 | [63] 1.02 | [64] 0.995 | [65] 1 | [66] 0.978 | [67] 1 | S. cerevisiae deletion strains, locus YPL241C, strain CIN2, hits give low values 1.02 | [68] 1 | [69] 1.02 | [70] 1 | [71] 0.997 | [72] 0.99

C[C@]12[C@H](O)CC3C(CC[C@@H]4C[C@@H](O)CC[C@]34C)[C@@]1(O)CC[C@@H]2C1=CC(=O)OC1 (stereo partly drawn)
inactive: [1] 1.05 | [2] 1.01 | [3] 0.992 | [4] 1.07 | [5] 1.07 | [6] 1.01 | S. cerevisiae deletion strains, locus YDL134C, strain PPH21, hits give low values 0.997 | [7] 0.987 | [8] 1 | [9] 1.01 | [10] 1.01 | [11] 0.999 | [12] 0.976 | [13] 0.971 | [14] 0.974 | [15] 0.998 | [16] 1.02 | [17] 0.979 | [18] 0.983 | [19] 1.01 | S. cerevisiae deletion strains, locus YGR078C, strain PAC10, hits give low values 1.01 | [20] 0.941 | [21] 0.923 | [22] 1.01 and 1 | [23] 0.98 | S. cerevisiae deletion strains, locus YHR079C, strain IRE1, hits give low values 0.993 | [24] 0.976 | [25] 1.01 | [26] 0.968 | [27] 1.04 | [28] 1 | [29] 0.984 | [30] 0.986 | [31] 0.999 and 0.994 | [32] 1.01 | [33] 0.994 | [34] 1.01 | S. cerevisiae deletion strains, locus YJR066W, strain TOR1, hits give low values 0.903 | [35] 1.02 | [36] 0.994 | [37] 0.975 | [38] 0.975 | [39] 1.01 | [40] 1.05 | [41] 1.02 | [42] 0.982 | S. cerevisiae deletion strains, locus YLR113W, strain HOG1, hits give low values 1.03 | [43] 1.09 | [44] 1.01 | S. cerevisiae deletion strains, locus YLR342W, strain FKS1 (second series), hits give low values 1.05 | [45] 0.996 | [46] 0.955 | [47] 1.02 | [48] 0.998 | [49] 0.986 | [50] 0.979 | [51] 0.974 | [52] 1.13 | [53] 0.99 | S. cerevisiae deletion strains, locus YNL153C, strain GIM3, hits give low values 1 | S. cerevisiae deletion strains, locus YNL183C, strain NPR1, hits give low values 0.924 | [54] 1 | [55] 0.974 | [56] 0.991 | [57] 1.01 | [58] 0.977 | [59] 0.965 | [60] 0.887 | [61] 0.99 | [62] 1.04 | [63] 1.01 | [64] 0.952 | [65] 0.987 | [66] 1.03 | S. cerevisiae deletion strains, locus YOR231W, strain MKK1, hits give low values 1 | [67] 0.982 | S. cerevisiae deletion strains, locus YPL256C, strain CLN2, hits give low values 0.982 | [68] 0.985 | [69] 0.983 | [70] 0.988 | [71] 0.984 | [72] 0.998 | S. cerevisiae strains, strain wild type, hits give low values 1.03
